# A selection: hits, their analogues and other compounds. The true share with any hit is near 2.4%.
# D2 antag: D2 dopamine receptor (human) antagonism; HEK293 TREx D2 cells, calcium flux, dopamine EC80; inhibition, % at 10 µM; 340,000 tested, 2% active; AID 485344; in the data active = inhibition above about 30%; inactive = below that, where a call was filed; note: 0% is about no effect
# Target sequence (P14416 whole entry, looked up): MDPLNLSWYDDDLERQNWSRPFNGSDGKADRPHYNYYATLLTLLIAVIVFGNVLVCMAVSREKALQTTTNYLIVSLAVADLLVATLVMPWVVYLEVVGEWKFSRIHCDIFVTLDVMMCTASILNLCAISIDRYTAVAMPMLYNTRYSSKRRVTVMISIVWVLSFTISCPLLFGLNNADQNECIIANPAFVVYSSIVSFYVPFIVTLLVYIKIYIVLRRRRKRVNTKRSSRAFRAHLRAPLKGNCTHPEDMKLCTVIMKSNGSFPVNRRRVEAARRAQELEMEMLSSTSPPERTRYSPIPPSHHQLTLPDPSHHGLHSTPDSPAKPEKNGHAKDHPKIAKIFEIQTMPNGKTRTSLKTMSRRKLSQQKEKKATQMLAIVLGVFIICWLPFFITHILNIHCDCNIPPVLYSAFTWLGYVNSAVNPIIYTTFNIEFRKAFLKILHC
#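 Calcium flux kinetic readout in an inducible HEK293 TREx D2 line plated overnight at 30 C. After 180 s compound exposure, an EC80 dopamine challenge follows with another 180 s kinetic read to detect antagonism.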
# D2 PAM-1: positively modulates the human D2 dopamine receptor allosterically; P14416; HEK293 T-REx D2, calcium flux, EC20 dopamine potentiation; potentiation, % at 10 µM; 340,000 tested, 0.34% active;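 active = potentiation over 3 SD above the plate norm, cut at about 30% in these data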; note: 0% is about no effect
#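 Primary screen. Calcium kinetics in induced HEK293 T-REx D2 cells: compound pre-addition 180 s, EC20 dopamine, 180 s more.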
# D2 ag-1: activates the human D2 dopamine receptor | DiscoveRx PathHunter D2 beta-arrestin, luminescence, 90 min; 100% = 57 uM dopamine signal | activation, % (no concentration beside the values) | 360,000 tested, 0.084% active | AID 624465; in the data active = activation above about 40%; inconclusive = between about 15% and that limit
#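 DiscoveRx PathHunter D2 beta-arrestin cells (2,100/well) attached overnight, then compound-stimulated 90 min at 37 C in HBSS/10 mM HEPES/0.1% Tween-20 buffer; beta-galactosidase complementation read by luminescence after 1 h at ambient temperature. Dopamine 57 uM final (EC100) as control.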
# D2 ag-2: D2 dopamine receptor (human) agonism; HEK293 T-REx D2 cells, calcium flux agonist mode; activation, % at 2 µM; 340,000 tested, 0.53% active; AID 485358;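 active = activation over 3 SD above normal in the single-dose calcium agonist read, cut at about 30% in these data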; note: 0% is about no effect
#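 Tetracycline-induced HEK293 Trex cells with D2 receptor force-coupled to calcium signaling, plated overnight at 30 C and loaded with no-wash calcium dye. Calcium flux read kinetically for 180 s after compound addition; responses flag agonists.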
# D2 PAM-2: human D2 receptor positive allosteric modulation; DiscoveRx D2 beta-arrestin cells, luminescence, 90 min; 100% = 57 uM dopamine signal; potentiation, % (no concentration beside the values); 360,000 tested, 0.23% active; P14416; AID 624464; in the data active = potentiation above about 50%; inconclusive = mostly about 30% to 49%
#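 D2 cells co-treated with compound plus 50 nM dopamine (EC20) for 90 min at 37 deg C to detect potentiation. Beta-arrestin recruitment was read as enzyme-fragment luminescence after 1 h at ambient temperature. Full response was set by 57 uM dopamine.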
# D3 ag: D3 receptor agonism confirmed, beta-arrestin readout | shares compounds with D2 ag-2 | DiscoveRx D3 beta-arrestin cells, luminescence, 90 min | Potency, µM (doses to about 76.9 µM), for the others: at the highest dose activation, most hits filed as activators | 2,300 tested, 4% active | AID 720506;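 note: potency is the fitted concentration of half-maximal effect; 100% = dopamine control response; nearly all actives have a fitted effect of over 70% in size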
# D2 ag-3: counter-screen for D3 agonists: human D2 dopamine receptor agonism. shares compounds with D2 ag-2. DiscoveRx PathHunter D2 beta-arrestin, luminescence, 90 min; response scale: percent relative to full dopamine signal. Potency, µM (series often up to 76.9 µM), for inactives: at the highest dose activation, most hits filed as activators. 2,300 tested, 5.9% active; note: potency is the fitted concentration of half-maximal effect; % of control where 0% means no effect; nearly all actives have a fitted effect of over 70% in size
# * hit, by the source's call; ? = inconclusive; . = not tested or not shown. Unless noted, calls come from the whole dose curve; as a rule, active = well fitted activation curve with a large enough effect; inconclusive = small, poorly fitted or top-dose-only effect; inactive = flat fitted curve, though single readings scatter.
SMILES,D2 antag,D2 PAM-1,D2 ag-1,D2 ag-2,D2 PAM-2,D3 ag,D2 ag-3
COc1cccc(-n2cc(CNCc3cn(C)nc3-c3ccccc3F)cn2)c1,85*,-22,66*,79*,24,6.3µM*,13µM*
Cc1ccc(NC(=O)CSc2cn(CC(=O)N3CCCCCC3)c3ccccc23)cc1,.,0,.,0,.,.,.
COc1ccc(C)cc1NC(=O)CCN1CCN(c2ccccc2)CC1,82*,-25,?,79*,-13,?,?
Cc1cc(Nc2ccccc2)nn1C(=O)c1ccc(Cl)cc1,20,-4,1,-1,-6,.,.
CCCCC(=NCCc1c(C)[nH]c2ccccc12)C1=C(O)CC(c2ccccc2)CC1=O (configuration not stated),0,.,4,0,1,-6%,-3%
CC(=O)c1ccc(OC(=O)C2CSC3(C)CCC(=O)N23)cc1 (configuration not stated),.,.,0,.,11,-4%,-2%
CN(c1ccc(C(=O)N2CCN(Cc3ccccc3)CC2)cc1)S(=O)(=O)c1ccc(Cl)cc1,90*,-25,?,65*,-16,4%,?
COc1cccc(C(=O)C2CCCN(Cc3cccn3-c3cccnc3)C2)c1 (configuration not stated),-2,-20,1,0,-11,.,.
Cc1ccc(C(=O)N2CCC(C(=O)c3ccc(F)cc3)CC2)cc1,.,.,-2,.,-20,.,.
COc1ccccc1N1CCN(CC(O)COc2ccc(S(=O)(=O)N3CCOCC3)cc2)CC1 (configuration not stated),92*,-17,?,71*,-19,-6%,?
COc1ccc([N+](=O)[O-])cc1NC(=O)CCN1CCN(c2ccccc2OC)CC1,101*,-27,3,66*,-34,-7%,7%
CC(C)OC(=O)c1c(NS(=O)(=O)c2ccccc2)sc2c1CCCC2,26,3,-2,1,-1,-11%,-5%
COc1ccccc1OCCSc1nc2ccccc2n1CC(O)CO (configuration not stated),-20,7,-2,-1,-1,.,.
COc1ccccc1C(=O)N(Cc1nc(-c2ccc(Cl)cc2)no1)C(C)C,-5,-17,3,51*,-3,-1%,19%
O=C(c1ccc2c(=O)n(Cc3ccco3)c(=S)[nH]c2c1)N1CCN(Cc2ccccc2)CC1,-32,-3,1,2,-7,.,.
CCC(CO)Oc1cc(NCc2ccccc2)c2ncn(C(C)C)c2c1 (configuration not stated),.,.,6,.,-16,.,.
O=C(Nc1cccc(S(=O)(=O)N2CCOCC2)c1)c1cccc(S(=O)(=O)N2CCCCC2)c1,2,-1,1,1,1,.,.
Cc1[nH]nc2c1C(c1cccs1)C1=C(CC(C)(C)CC1=O)N2 (configuration not stated),30*,-6,-2,36*,3,-1%,-4%
COc1ccc(C)cc1NC(=O)c1ccc(CN2CCN(c3ccccc3)CC2)cc1,89*,-24,?,80*,21,14%,?
FC(F)Sc1ccc(NC(=S)N2CCN(c3ccccn3)CC2)cc1,-14,1,2,31*,-6,?,?
O=C(c1ccccc1)N1CCN(c2ccccc2F)CC1,0,-18,2,3,-10,.,.
O=C(NCc1cccnc1)C(=O)NCC(c1ccco1)N1CCN(c2ccccc2)CC1 (configuration not stated),19,-8,?,32*,8,?,?
COc1ccc(C)cc1NC(=O)C12CCC(C)(C(=O)O1)C2(C)C (configuration not stated),9,5,-1,0,-2,.,.
Cc1ccc2c(c1)N(C(C)C(=O)NCc1ccc3c(c1)OCO3)C(=O)CO2 (configuration not stated),16,-7,5,0,-3,-1%,-1%
O=C(c1ccc(N2CCOCC2)c([N+](=O)[O-])c1)N1CCN(Cc2ccccc2)CC1,-1,-20,3,60*,-6,-2%,4%
O=S(=O)(NCCCN1CCN(c2ccccc2F)CC1)c1cccc2cccnc12,.,.,-4,.,1,17%,14%
